Screening results deposited in PubChem by National Center for Advancing Translational Sciences (NCATS).
Rows were chosen to be rich in hits. Some 7.3% of all compounds tested hit in one or more screens of this group.
IP6K1 inh – blocks human inositol hexakisphosphate kinase 1. activity change, % (series mostly up to about 58 µM). 0.81% of 140,000 active. AID 1645851. IP6K1 kinase, ADP-Glo luminescence, 2 h; active compounds read low. Q92551; in the data active means activity change below about -25%
Target sequence (Q92551 whole entry, looked up): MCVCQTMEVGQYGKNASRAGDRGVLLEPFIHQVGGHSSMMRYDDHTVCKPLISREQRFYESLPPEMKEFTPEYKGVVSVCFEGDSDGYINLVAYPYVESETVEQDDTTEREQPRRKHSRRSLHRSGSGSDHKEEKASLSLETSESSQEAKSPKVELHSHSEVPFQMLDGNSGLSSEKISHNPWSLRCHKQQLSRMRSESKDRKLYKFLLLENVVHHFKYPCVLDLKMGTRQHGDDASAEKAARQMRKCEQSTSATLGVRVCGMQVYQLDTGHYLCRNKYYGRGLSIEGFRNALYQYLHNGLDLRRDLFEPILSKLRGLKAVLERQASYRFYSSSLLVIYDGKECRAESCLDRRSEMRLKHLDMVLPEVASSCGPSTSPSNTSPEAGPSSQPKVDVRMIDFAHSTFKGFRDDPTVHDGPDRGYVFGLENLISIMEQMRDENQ
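ADP-Glo luminescence measures ADP made by human IP6K1 during a 2 h RT reaction with ATP/IP6 (mix at 1.3 mM/130 uM); top library doses 57.5 and 19.1 uM final.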
HEK cytotox – kills HEK 293 cells | HEK 293 viability, ATP luminescence (CellTiter-Glo), 48-72 h | Potency, µM (doses to about 115 µM), without a hit: at the highest dose activity change, negative = cytotoxicity, usual class: inhibitors | 6.6% of 94,000 active | AID 1345083; further: potency means the concentration at half of the fitted maximal effect; nearly all actives have a fitted effect of over 60% in size
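Luminescence from cellular ATP, measured with CellTiter-Glo, indicates HEK 293 viability. Cells plated at 250 cells/well are treated with compound for 48 or 72 hr at 37 degree Celsius before reagent addition.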
SNCA viab count – counter-screen for SNCA expression inhibitors: cell viability; HEK-293-SNCA-luc viability, GF-AFC fluorescence, 24 h; Potency, µM (top dose mostly 57.1 µM), inactives show at the top dose activity change, negative = cytotoxicity, most hits filed as cytotoxic; 0.12% of 150,000 active;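 further: potency means the concentration at half of the fitted maximal effect; 0% = DMSO-treated cells and -100% = medium-only wells without cells; nearly all actives have a fitted effect of over 30% in size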
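HEK-293-SNCA-luc cells (1500/well) plated 24 h, then exposed 24 h to a dilution series; GF-AFC added 30 min at 37C, fluorescence 405/540 nm; normalised to medium-only and DMSO wells, Hill fit.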
FLuc inh – blocks purified firefly luciferase enzyme activity; Potency, µM (doses to about 115 µM), usual class: inhibitors; 2.5% of 76,000 active; purified P. pyralis luciferase, luminescence, biochemical; further: potency means the concentration at half of the fitted maximal effect; nearly all actives have a fitted effect of over 65% in size
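Luminescence read by CCD imager after adding enzyme (10nM final) to wells holding compound, titrated in qHTS. Substrates 10uM each D-luciferin and ATP; buffer 50mM Tris acetate pH 7.5, 10mM Mg acetate, Tween-20, BSA.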
NIH3T3 tox – kills NIH 3T3 cells; NIH 3T3 viability, CellTiter-Glo ATP luminescence, 48-72 h; Potency, µM (series often up to 96.7 µM), for the others: top-dose activity change, negative = cytotoxicity, most hits filed as inhibitors; 4.3% of 94,000 active; further: potency means the concentration at half of the fitted maximal effect; nearly all actives have a fitted effect of over 55% in size
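Cells were seeded at 400 per well, treated with pin-transferred compound, and kept 48 or 72 hr at 37 °C before CellTiter-Glo addition and luminescence imaging of cellular ATP.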
SNCA expr inh – SNCA gene expression inhibition; HEK-293 SNCA-luciferase knock-in, luminescence, 24 h; Potency, µM (highest dose often 57.2 µM), for inactives: top-dose activity change, negative = inhibition, hits mostly inhibitors; 0.17% of 140,000 active; AID 1671194;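 further: potency means the concentration at half of the fitted maximal effect; plate controls were DMSO cells for no effect and cell-free wells for full effect; nearly all actives have a fitted effect of over 45% in size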
* = called active by the depositor; [ ] = another dose, or the depositor's remark. Unless noted, the call rests on the fitted dose curve; in most records, active means well fitted curve in the direction sought with a large enough effect; inconclusive means small, poorly fitted or top-dose-only effect, or another doubt; inactive means no such curve, though single readings can be large; an effect the other way counts as inactive or inconclusive. Unless noted, on the % scale 0 is the no-effect control and ±100 the full control effect.

Results for CSc1ccc(-c2cccc(C(=O)NCC(=O)NCc3ccc(C(F)(F)F)cc3)c2)cc1 ?
IP6K1 inh: -9.4; HEK cytotox: 44.7µM*; SNCA viab count: -13.8%; NIH3T3 tox: inconclusive; SNCA expr inh: 4.1%

Results for CCn1ncc(N2CCCC(CC(=O)NC3CCCCC3)C2)cc1=O (configuration not stated) ?
IP6K1 inh: 2.6; HEK cytotox: -6.0%; SNCA viab count: -1.8%; FLuc inh: inactive; NIH3T3 tox: inactive; SNCA expr inh: 33.5%

Results for COC(=O)[C@@H]1Cc2c([nH]c3ccccc23)[C@H]2C[C@@H](NCCNC(C)=O)C[C@@H](c3ccccc3)N21 ?
IP6K1 inh: -15.3; HEK cytotox: inconclusive; SNCA viab count: 1.0%; FLuc inh: inconclusive; NIH3T3 tox: 79.4µM*; SNCA expr inh: 8.5%

What do the screens show for `CC(=O)Nc1ccc(CN2CC3CCC(C2)N3c2ccc(C(F)(F)F)cc2)cc1`?
IP6K1 inh: -8.7; HEK cytotox: 22.4µM*; SNCA viab count: -2.7%; FLuc inh: inactive; NIH3T3 tox: inconclusive; SNCA expr inh: 13.1%

How did CCOc1ccc(-c2cc3c(=O)n(CCNC(=O)c4ccccc4)ccn3n2)cc1 do in these assays?
IP6K1 inh: -1.5; HEK cytotox: -3.9%; SNCA viab count: -1.7%; FLuc inh: inconclusive; NIH3T3 tox: -0.7%; SNCA expr inh: 41.3%

How did COc1ccc(-c2ccc3ncc(Nc4ccncc4)n3n2)cn1 do in these assays?
IP6K1 inh: -15.0; HEK cytotox: 100µM*; SNCA viab count: 5.8%[87.6 µM]; FLuc inh: inactive; NIH3T3 tox: inconclusive; SNCA expr inh: 3.1%[87.6 µM]

Results for COc1ccc(-c2nnc(C[C@@H]3C[C@@H](C(C)C)[C@H](CN4CCN(C)CC4)C=C3C)o2)cc1 ?
IP6K1 inh: -2.1; HEK cytotox: 31.6µM*; SNCA viab count: inconclusive; FLuc inh: inactive; NIH3T3 tox: 39.8µM*; SNCA expr inh: 11.2%

What do the screens show for `COCc1cc(C[C@H]2CNCC[C@H]2CC(=O)N(C)Cc2ccccc2)no1`?
IP6K1 inh: -0.6; HEK cytotox: -5.7%[172 µM]; SNCA viab count: 1.4%[87.6 µM]; FLuc inh: inactive; NIH3T3 tox: -4.7%[174 µM]; SNCA expr inh: -5.7%[87.6 µM]

What do the screens show for `CN1CCc2[nH]nc(C(=O)N3CCC4(CC3)c3nc[nH]c3CCN4C)c2C1`?
IP6K1 inh: 3.8; HEK cytotox: -18.4%; SNCA viab count: -8.1%; FLuc inh: inactive; NIH3T3 tox: 4.4%; SNCA expr inh: 3.8%

Results for COCC(=O)NC1CCC12CCN(C(=O)Nc1ccc3c(c1)OCCO3)CC2 (configuration not stated) ?
IP6K1 inh: -12.5; HEK cytotox: -22.9%; SNCA viab count: -1.9%; FLuc inh: 44.7µM*; NIH3T3 tox: inconclusive; SNCA expr inh: 117.4%

Results for O=C(NCC1CC1)c1cccc(OC2CN(Cc3ccc(F)cc3F)C2)c1 ?
IP6K1 inh: 9.1; HEK cytotox: inconclusive; SNCA viab count: inconclusive; FLuc inh: inactive; NIH3T3 tox: inconclusive; SNCA expr inh: -8.9%

How did COC(=O)[C@@H]1Cc2c([nH]c3ccccc23)[C@H]2C[C@@H](NCCO)C[C@@H](c3ccccc3F)N21 do in these assays?
IP6K1 inh: -6.7; HEK cytotox: 39.8µM*; SNCA viab count: inconclusive; FLuc inh: inactive; NIH3T3 tox: 28.2µM*; SNCA expr inh: inconclusive

What do the screens show for `Fc1ccccc1-c1noc(-c2ncn3c2COC(c2ccccc2Cl)C3)n1` (configuration not stated)?
IP6K1 inh: 9.5; HEK cytotox: inconclusive; SNCA viab count: 2.0%; FLuc inh: 15.8µM*; NIH3T3 tox: inconclusive; SNCA expr inh: 65.4%

How did Cc1nn(-c2ccccc2)c2c1C(C(C)C)N(C1CCN([S+](=O)([O-])c3cccs3)C1)C2=O (configuration not stated) do in these assays?
IP6K1 inh: 36.9; HEK cytotox: inconclusive; NIH3T3 tox: inconclusive

Results for Cc1ccsc1CN1CCOc2cc([S+](=O)([O-])Nc3cccnc3)ccc2C1 ?
IP6K1 inh: 5.3; HEK cytotox: inconclusive; SNCA viab count: -1.0%[87.6 µM]; FLuc inh: inactive; NIH3T3 tox: inconclusive; SNCA expr inh: 3.6%[87.6 µM]

How did O=C(NC1CCCCC1)N1CCC(c2noc(C3CC3)n2)C1 (configuration not stated) do in these assays?
IP6K1 inh: -5.9; HEK cytotox: 4.5%; SNCA viab count: -2.2%; FLuc inh: inactive; NIH3T3 tox: inactive; SNCA expr inh: 5.3%

Results for CN(Cc1ccccc1)C(=O)CN1C(=O)COc2ccc(C(=O)COc3ccccc3F)cc21 ?
IP6K1 inh: 9.5; HEK cytotox: 50.1µM*; SNCA viab count: inconclusive; FLuc inh: inactive; NIH3T3 tox: -29.6%; SNCA expr inh: -18.9%

What do the screens show for `CCn1c2c(c(=O)n1Cc1ccccc1)CCN(C(=O)c1cccnc1)C2`?
IP6K1 inh: 15.0; HEK cytotox: inactive; SNCA viab count: 3.0%[87.6 µM]; FLuc inh: inactive; NIH3T3 tox: 50.1µM*; SNCA expr inh: -13.9%[87.6 µM]

How did O=C1[C@@H]2C[C@@H](CN2C2CCC2)Oc2ccccc2N1Cc1ccc(OC(F)(F)F)cc1 do in these assays?
IP6K1 inh: -2.2; HEK cytotox: 70.8µM*; SNCA viab count: -3.3%[87.6 µM]; FLuc inh: inactive; NIH3T3 tox: 39.8µM*; SNCA expr inh: -25.0%[87.6 µM]

How did COCCOC1CCOC2(CCN(C(=O)Nc3ccccc3F)CC2)C1 (configuration not stated) do in these assays?
IP6K1 inh: 18.5; HEK cytotox: -29.4%; SNCA viab count: 4.5%[12.5 µM]; FLuc inh: inconclusive; NIH3T3 tox: -11.5%; SNCA expr inh: 96.1%

What do the screens show for `Cc1cccc(CSc2nnc(CCCCCN)o2)c1`?
IP6K1 inh: -17.8; SNCA viab count: 6.8%; SNCA expr inh: 14.1µM*

How did Clc1ccccc1C1Cn2cnc(-c3nc(-c4ccccc4)no3)c2CO1 (configuration not stated) do in these assays?
IP6K1 inh: 12.0; HEK cytotox: 7.1%; SNCA viab count: -0.4%; FLuc inh: inactive; NIH3T3 tox: -0.1%; SNCA expr inh: 79.0%

How did Cc1ccccc1N1CCN(C(=O)c2ccc(Cn3ccn4nc5c(c4c3=O)CCCC5)cc2)CC1 do in these assays?
IP6K1 inh: -7.9; HEK cytotox: 20µM*; SNCA viab count: inconclusive; FLuc inh: inactive; NIH3T3 tox: inconclusive; SNCA expr inh: -18.6%

What do the screens show for `CCn1c2c(c(=O)n1Cc1ccccc1)CCN(C(=O)COc1ccccc1)C2`?
IP6K1 inh: -6.1; HEK cytotox: 5.0%[172 µM]; SNCA viab count: -11.2%[87.6 µM]; FLuc inh: inactive; NIH3T3 tox: 50.1µM*; SNCA expr inh: -9.1%[87.6 µM]

Results for CC(=O)NC1CCCN(Cc2cccc(-c3ccc(C)c(Cl)c3)c2)C1 (configuration not stated) ?
IP6K1 inh: 0.2; HEK cytotox: 20µM*; SNCA viab count: -1.2%; NIH3T3 tox: 35.5µM*; SNCA expr inh: 145.8%
